Reference: PubChem BioAssay AID720513 (Broad Institute, 2013)
Hit rate of the full screen: of about 2,100 compounds, about 480 (23%) were called active. Roughly 5% stayed inconclusive and do not appear here.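 How the source made its calls: active means fitted curve reaches 40% activation at or below the top valid concentration, in every replicate test; inconclusive means replicate tests disagree on the call; inactive means the rest, including activity in the opposite direction.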 Only a sample is shown. Potency and affinity values are given separately.

Assay: PGC1a acetylation increase, cellular AlphaLISA – cell-based, cherry-picked samples, set 6, dose response (AID 720513);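 further: cells made to overexpress flag tagged PGC1a plus GCN5 acetyltransferase by viral infection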
Conditions: U2OS PGC1a acetylation AlphaLISA, overnight, 0 = neutral, -100 = inhibitor control; series mostly up to 19.5 µM

outcome, inactive:
O=C(NCC1CCCO1)c1cc2c([nH]c3ccccc32)c(-c2cccc(Cl)c2)n1 (stereo unspecified)
CNC[C@@H]1OCCCC[C@@H](C)Oc2ccc(NS(=O)(=O)c3ccc(C)cc3)cc2C(=O)N([C@H](C)CO)C[C@@H]1C
COc1cc(Cl)c(S(=O)(=O)N2CC(C)OC(C)C2)cc1Cl (stereo unspecified)
O=C(OCc1nc(-c2ccccc2)oc1COC(=O)c1ccco1)c1ccco1
COc1ccc(N(CC(=O)Nc2ccccc2Cl)S(=O)(=O)c2ccc(C)cc2)cc1OC
Cc1cc(Cl)ccc1OCC(=O)Nc1cccc(S(=O)(=O)NC2=NCCCCC2)c1
N#CC1=C(N)Oc2c(ccc3ccccc23)C1c1ccsc1 (stereo unspecified)
C[C@H]1CN([C@@H](C)CO)C(=O)c2cc(C#Cc3ccccc3)cnc2O[C@@H]1CN(C)C(=O)c1ccccc1F
c1cncc(CNc2ncnc3ccc(-c4ccoc4)cc23)c1
COC(=O)c1cc(CN2C(=O)c3ccccc3C2=O)c(O)c([N+](=O)[O-])c1
O=C(Nc1nc(-c2ccccn2)cs1)c1ccccc1-n1cnnn1
O=C(Nc1ccccc1N1CCOCC1)C1(c2ccc(Cl)cc2)CCC1
O=C(c1ccc(CN2CCOCC2)cc1)N1CCN(Cc2ccccc2)CC1
C#CCN1C(=O)C(O)(CC(=O)c2ccc(OC)c(OC)c2)c2ccccc21 (stereo unspecified)
CC(C)C#Cc1cnc2c(c1)C(=O)N([C@H](C)CO)C[C@H](C)[C@H](CN(C)C(=O)c1ccccn1)O2
CCOc1ccc(N2CC(C(=O)Nc3ccc(S(=O)(=O)NCC4CCCO4)cc3)CC2=O)cc1 (stereo unspecified)
O=C(c1cccc(N2C(=O)C3C4C=CC(C4)C3C2=O)c1)N1CCCc2ccccc21 (stereo unspecified)
COc1ccc(F)cc1CN1CCN(CC(=O)N2CCc3ccccc32)CC1
C[C@H](CO)N1C[C@H](C)[C@@H](CN(C)C(=O)Nc2ccc(-c3cccs3)cc2)OCc2cnnn2CCCC1=O
CCCc1cn(CC[C@@H]2CC[C@H](NC(=O)Nc3ccc4c(c3)OCO4)[C@@H](CO)O2)nn1
O=c1c2cn(Cc3ccc(F)cc3)c3ccc(F)cc3c-2nn1Cc1ccc(F)cc1
FC(F)(F)c1ccc(Cl)c(-n2c(-c3cc(-c4ccco4)[nH]n3)n[nH]c2=S)c1
C[C@H](CO)N1C[C@H](C)[C@H](CN(C)Cc2ccncc2)OCc2cn(nn2)CCCC1=O
COCC(=O)N1C[C@@H](C)[C@@H](OC)CN(C)C(=O)c2ccc(NC(=O)c3cnccn3)cc2OC[C@@H]1C
CC(=O)n1nc2nc(C)cc(C)c2c1N
CCS(=O)(=O)Nc1ccc2c(c1)C(=O)N(C)C[C@@H](OC)[C@H](C)CN(Cc1ccccn1)[C@@H](C)CO2
O=C(COC(=O)Cc1ccc(S(=O)(=O)N2CCOCC2)s1)NCCc1ccccc1
O=C(O)C1CCCN1S(=O)(=O)c1cc(Cl)ccc1Cl (stereo unspecified)
C[C@@H]1CN([C@@H](C)CO)C(=O)CCCn2nncc2CO[C@H]1CN(C)S(=O)(=O)c1ccc(Cl)cc1
COCCCNC(=O)c1ccc(Cn2c(=O)c3ccccc3n(Cc3ccccc3C)c2=O)cc1
CCCCN(CCCC)CCNC(=O)c1ccc2nc(-c3ccccc3NC(C)=O)c(=O)[nH]c2c1
CCCOc1ccc2ccccc2c1/C=C1\SC(=O)NC1=O
Nc1nc(SCC(=O)Nc2ccccc2Sc2ccc(Cl)cc2)n[nH]1
C[C@@H]1CN([C@H](C)CO)C(=O)c2cc(-c3ccccc3)cnc2O[C@H]1CN(C)C(=O)Cc1ccccn1
CN(C)CCNC(=O)c1cccc2c(-c3ccc(F)c(F)c3)coc12
O=C(CSc1nnc(-c2ccco2)n1-c1ccccc1)Nc1c(Cl)cc(Cl)cc1C(=O)O
COC(=O)/C=C/c1cnc2ccccc2c1
CCC(=O)Nc1cccc(C(=O)/C=C/c2ccccc2)c1
O=C(/C=C/c1cccs1)c1ccc(NC(=O)c2cccc(Br)c2)cc1
CC(c1ccccc1)N1C(=O)NC(NC(=O)c2cccnc2)(C(F)(F)F)C1=O (stereo unspecified)
Cc1ccc2oc(Nc3nc(C)c(C)c(C)n3)nc2c1
CCC(=O)Nc1ccnc(-c2cccnc2)n1
O=C(CCS(=O)(=O)c1ccc(Cl)cc1)Nc1nccs1
OC[C@H]1[C@H](c2ccc(C#CC3CCCC3)cc2)[C@@H]2CN(CCC(F)(F)F)CCCCN12
COc1ccc(CN(C)C[C@@H]2Oc3ccc(NS(=O)(=O)c4c(C)noc4C)cc3C(=O)N([C@@H](C)CO)C[C@@H]2C)cc1
C[C@H]1CCCCO[C@H](CN(C)Cc2ccncc2)[C@@H](C)CN([C@@H](C)CO)C(=O)c2cc(NS(=O)(=O)c3ccccc3)ccc2O1
O=C1C=CCCN1C(=O)/C=C/c1cccc(C(F)(F)F)c1
COc1ccc(C#Cc2ccc([C@H]3[C@@H](CO)N4CCCCN(C(=O)Nc5ccc(F)cc5)C[C@H]34)cc2)cc1
C[C@@H]1CN([C@@H](C)CO)C(=O)Cc2cc(NC(=O)C3CCCCC3)ccc2O[C@@H]1CN(C)Cc1ccc(Cl)c(Cl)c1
CC(C)CC#Cc1ccc([C@H]2[C@H](CO)N3C(=O)CN(C(=O)Nc4cc(F)ccc4F)C[C@@H]23)cc1
O=C(COC(=O)c1cc[n+]([O-])cc1)Nc1cccc(Cl)c1Cl
Cc1c(Cl)cccc1Nc1ncccc1C(=O)O
Cc1noc(C)c1NC(=O)N(C)C[C@H]1OCCCC[C@@H](C)Oc2ccc(NC(=O)Cc3ccccc3)cc2C(=O)N([C@@H](C)CO)C[C@@H]1C
C[C@@H]1CN([C@H](C)CO)C(=O)c2cc(NS(=O)(=O)c3cccs3)ccc2O[C@@H]1CN(C)S(=O)(=O)c1ccc(F)cc1
Cc1ccc(S(=O)(=O)N[C@@H]2CC[C@@H](CCNC(=O)c3ccccc3F)O[C@H]2CO)cc1
O=C(CSc1nc2ccc(Cl)cc2[nH]1)c1ccc2c(c1)OCO2
